# Laboratory results reported in PubChem BioAssay (NCI).
# Values joined by “and” are separate entries in the source; they are usually repeats but may differ in a detail not shown here. Equal entries are not always repeated. The panel holds about 83,000 compounds, 20% with a hit somewhere; the sample as a whole holds those more often.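 Cells were grown in 96-well plates and exposed to the test compound at a single concentration for 48 hours; results are reported as percent growth, with values below 10 considered active.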 Active and inactive are the calls of the source.
# Legend:
# Experiment in all cases: NCI-60 one-dose screen, 48 h (100 = growth as untreated, 0 = no growth, -100 = all killed)
# [1] = test system: DU-145 prostate; conditions: 10 µM unless noted
# [2] = test system: K-562 leukemia; conditions: 10 µM unless noted
# [3] = test system: MALME-3M melanoma; conditions: 10 µM unless noted
# [4] = test system: MDA-MB-231 breast; conditions: 10 µM unless noted
# [5] = test system: RXF 393 renal; conditions: 10 µM unless noted
# [6] = test system: SF-268 CNS; conditions: 10 µM unless noted
# [7] = test system: SF-295 CNS; conditions: 10 µM unless noted
# [8] = test system: SF-539 CNS; conditions: 10 µM unless noted
# [9] = test system: UACC-257 melanoma; conditions: 10 µM unless noted
# [10] = test system: M14 melanoma; conditions: 10 µM unless noted
# [11] = test system: HCT-15 colon; conditions: 10 µM unless noted
# [12] = test system: HT29 colon; conditions: 10 µM unless noted
# [13] = test system: SNB-75 CNS; conditions: 10 µM unless noted
# [14] = test system: SNB-19 CNS; conditions: 10 µM unless noted
# [15] = test system: U251 CNS; conditions: 10 µM unless noted
# [16] = test system: PC-3 prostate; conditions: 10 µM unless noted
# [17] = test system: SK-MEL-5 melanoma; conditions: 10 µM unless noted
# [18] = test system: UACC-62 melanoma; conditions: 10 µM
# [19] = test system: LOX IMVI melanoma; conditions: 10 µM unless noted
# [20] = test system: SK-MEL-28 melanoma; conditions: 10 µM
SMILES,growth [1],growth [2],growth [3],growth [4],growth [5],growth [6],growth [7],growth [8],growth [9],growth [10],growth [11],growth [12],growth [13],growth [14],growth [15],growth [16],growth [17],growth [18],growth [19],growth [20]
CC(=O)O[C@H]1C[C@@H]2OC3C=C(C)CCC3(C)[C@@]1(C)[C@@]21CO1 (some centres not stated),-10.8% (active) and -37.3% (active),3.64% (active) and -17.5% (active),-35.1% (active) and -36% (active),-12.8% (active) and -34.4% (active),-21.4% (active) and -34.9% (active),1.16% (active) and -20.3% (active),-26.1% (active) and 0.436% (active),-24.5% (active) and -26.6% (active),-26% (active) and -33.7% (active),-81.2% (active) and -64.8% (active),-0.358% (active) and -0.281% (active),-32.2% (active) and -30.6% (active),11.2% (inactive) and -18.3% (active),-0.212% (active) and 0.0305% (active),-8.47% (active) and -17.4% (active),-2.24% (active) and -4.21% (active),-47.8% (active) and -66.8% (active),-16.6% (active) and -10.1% (active),-58.9% (active) and -21.5% (active),-24.3% (active) and -29.8% (active)
COc1ccc(OC)c(/C=C/[N+](=O)[O-])c1,19.8% (inactive),4.27% (active),24.9% (inactive),5.7% (active),-88.7% (active),13.1% (inactive),–,-6.84% (active),-12% (active),-11.5% (active),-13.4% (active),-29.5% (active),33.7% (inactive),41.8% (inactive),-27.2% (active),-29.4% (active),-16.2% (active),-22.3% (active),-48.5% (active),-20% (active)
CCCCCCCCCCCC1CCCC(C)N1 (configuration not stated),92.4% (inactive),6.23% (active),–,72% (inactive),77.7% (inactive),73.5% (inactive),100% (inactive),97.5% (inactive),77.3% (inactive),95.3% (inactive),27.7% (inactive),14.9% (inactive),82% (inactive),93.2% (inactive),59.6% (inactive),44.4% (inactive),97% (inactive),88.2% (inactive),52.3% (inactive),96.7% (inactive)
Cc1ccc(C(=O)OC(C(=O)O)C(OC(=O)c2ccc(C)cc2)C(=O)O)cc1 (configuration not stated) (tested in a mixture with another compound),76% (inactive),11.1% (inactive),51.6% (inactive),–,54.1% (inactive),68.5% (inactive),61.8% (inactive),70.2% (inactive),46.1% (inactive),45.2% (inactive),16.3% (inactive),23% (inactive),55% (inactive),–,54.3% (inactive),29.4% (inactive),14.7% (inactive),45% (inactive),56.2% (inactive),57.7% (inactive)
CC[n+]1c(-c2ccccc2)c2cc(N)ccc2c2ccc(N)cc21,9.09% (active),39% (inactive),-25% (active),33.1% (inactive),-16.7% (active),-26.3% (active),13.6% (inactive),-12.7% (active),-19.3% (active),33% (inactive),88.9% (inactive),9.77% (active),-88.5% (active),-5.17% (active),-2.55% (active),20.9% (inactive),–,-81.3% (active),13.5% (inactive),-42.9% (active)
CC1=C(CO)C2=C(C)C3(CC3)[C@@](C)(O)C(=O)C2=C1,-20.1% (active),26.3% (inactive),-87.5% (active),4.5% (active),8.42% (active),4.48% (active),-8.22% (active),-62.8% (active),-1.44% (active),-59.3% (active),-22.2% (active),-17.8% (active),-83.8% (active),11.3% (inactive),2.57% (active),-18.8% (active),-84.1% (active),-81.5% (active),22.8% (inactive),–
CC1=C2C(=O)[C@H]3[C@@H](CC=C4C[C@@H](O)CC[C@@]43C)[C@@H]2CC[C@]12O[C@@H]1C[C@H](C)CN[C@H]1[C@H]2C,151% (inactive),154% (inactive),84.6% (inactive),105% (inactive),98.8% (inactive),105% (inactive),93.3% (inactive),101% (inactive),104% (inactive),92.9% (inactive),94.2% (inactive),82.6% (inactive),68.6% (inactive),106% (inactive),107% (inactive),–,96.8% (inactive),112% (inactive),96.4% (inactive),118% (inactive)
C[C@]12CC[C@H](O)CC1=CC[C@@H]1[C@@H]2CC[C@]2(C)C(=O)CC[C@@H]12,122% (inactive),80.5% (inactive),80.9% (inactive),106% (inactive),110% (inactive),106% (inactive),102% (inactive),100% (inactive),102% (inactive),101% (inactive),99.7% (inactive),81.5% (inactive),71.6% (inactive),95% (inactive),101% (inactive),79.2% (inactive),92.9% (inactive),92.9% (inactive),102% (inactive),–
COC1=C(C)C(=O)C2=C(C1=O)C(CO)N1C(C#N)C3CC4C(C1C2N1CCOC41)N3C (configuration not stated),1.67% (active),-45.3% (active),-97.4% (active),-11.9% (active),-88.9% (active),-13.6% (active),-29.7% (active),-60.3% (active),2.61% (active),-85.9% (active),-29.8% (active),-47.7% (active),–,8.12% (active),-9.96% (active),-40.2% (active),-90.1% (active),-81.2% (active),-21.2% (active),–
Cc1cc(N=Nc2ccccc2C)ccc1N,68.1% (inactive),65.7% (inactive),68.6% (inactive),75.1% (inactive),99.6% (inactive),47.3% (inactive),83.9% (inactive),48.9% (inactive),132% (inactive),–,84.9% (inactive),103% (inactive),42.5% (inactive),69.7% (inactive),74.9% (inactive),–,79.3% (inactive),74% (inactive),71.5% (inactive),99.4% (inactive)
CCOC(=O)C(NC(=O)C(Cc1ccc(N(CCCl)CCCl)cc1)NC(C)=O)C(C)C (configuration not stated),99.7% (inactive),85.6% (inactive),91.7% (inactive),96.8% (inactive),96.4% (inactive),71.5% (inactive),86% (inactive),77.3% (inactive),87.2% (inactive),84.1% (inactive),94.9% (inactive),67.1% (inactive),85.9% (inactive),90.6% (inactive),73.7% (inactive),67.4% (inactive),97.7% (inactive),83.1% (inactive),66.1% (inactive),101% (inactive)
Oc1cccc2cccnc12,82% (inactive) and 108% (inactive) and 111% (inactive),44.2% (inactive) and 106% (inactive) and 102% (inactive),96.3% (inactive) and 98.2% (inactive),92.9% (inactive) and 109% (inactive) and 101% (inactive),95.7% (inactive) and 104% (inactive) and 112% (inactive),80% (inactive) and 101% (inactive),99.7% (inactive) and 108% (inactive) and 115% (inactive),113% (inactive) and 90.2% (inactive),80.1% (inactive) and 98.6% (inactive) and 111% (inactive),76% (inactive) and 102% (inactive) and 94.3% (inactive),64.3% (inactive) and 110% (inactive) and 97.1% (inactive),51.8% (inactive) and 106% (inactive),101% (inactive) and 106% (inactive) and 89.6% (inactive),95.1% (inactive) and 108% (inactive) and 102% (inactive),72.3% (inactive) and 99.1% (inactive) and 106% (inactive),86.9% (inactive) and 97.3% (inactive) and 92.3% (inactive),97.2% (inactive) and 99.9% (inactive) and 110% (inactive),97.2% (inactive) and 94.1% (inactive),71.9% (inactive) and 99.1% (inactive) and 107% (inactive),97.2% (inactive) and 107% (inactive) and 106% (inactive)
CC[C@](O)(C(=O)O)c1cc2n(c(=O)c1CO)Cc1cc3ccccc3nc1-2,-30.7% (active),-27.9% (active),-38.2% (active),34.5% (inactive),9.87% (active),8.53% (active),-13.2% (active),-48.2% (active),0.116% (active),-26.5% (active),-5.77% (active),-31.3% (active),-33.5% (active),1.96% (active),1.58% (active),-8.14% (active),-94.2% (active),-68.6% (active),-40.9% (active),–
